Shown are actives, neighbours in structure and some others; about 2.8% of the full set was active somewhere.
Myc binder – binders of human c-Myc. P01106. small molecule microarray, His-c-Myc binding, anti-His fluorescence. calls only. 17,000 tested, 1.5% active;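 active = spot fluorescence over background with P-value below 7% in all four replicate spots, showing protein binding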;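 note: score is binary with 100 for all four spots passing and 0 otherwise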
NFkB binder – NF-kappa-B p105 (human) binding; 17,000 tested, 1.3% active; Small molecule microarray, anti-His fluorescence binding; AID 624139; calls only;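 active = spot fluorescence over background significantly raised, with a chance value under 7% in all four replicate spots of the compound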;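 note: probe protein is his-tagged human p50 processed subunit at 1 µg/ml; raw spot fluorescence signals with no normalization applied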
Target sequence (P19838 1-433 limits assumed): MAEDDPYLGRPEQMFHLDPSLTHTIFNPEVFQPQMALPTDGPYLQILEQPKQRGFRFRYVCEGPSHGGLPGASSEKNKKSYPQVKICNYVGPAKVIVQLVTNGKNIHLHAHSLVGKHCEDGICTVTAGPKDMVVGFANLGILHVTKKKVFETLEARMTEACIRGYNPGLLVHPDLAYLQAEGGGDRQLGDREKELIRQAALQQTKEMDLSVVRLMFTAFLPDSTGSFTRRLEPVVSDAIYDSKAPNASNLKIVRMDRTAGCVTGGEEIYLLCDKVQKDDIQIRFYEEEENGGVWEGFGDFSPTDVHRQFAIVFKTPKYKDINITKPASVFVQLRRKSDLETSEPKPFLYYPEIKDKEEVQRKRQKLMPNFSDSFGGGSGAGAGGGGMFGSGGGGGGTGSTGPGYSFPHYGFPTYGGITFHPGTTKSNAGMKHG
p53 PUMA act – restores mutant p53 pathway signaling in SW480 cells; SW480 PUMA-promoter luciferase, p53 mutant reactivation; activation, % at 9.98 µM; 28,000 tested, 1.5% active; AID 624151; in the data active = activation above about 52%
mut p53 SMM – binds human mutant p53 on microarray; small molecule microarray binding, anti-GST fluorescence; calls only; 17,000 tested, 0.4% active;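 active = compounds whose four printed spots each glow above background more than chance allows, each with a p-value under 7%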
STAT3 SMM – binders of human STAT3; P40763; Small molecule microarray, His-STAT3 binding, anti-His fluorescence; calls only; 17,000 tested, 0.2% active; AID 624138;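 active = compounds whose four printed spots each show fluorescence over background unusually high for their array block, chance value under 7%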
* = called active by the depositor; i = inactive; / = no result given; + = active, no number.

SMILES | Myc binder | NFkB binder | p53 PUMA act | mut p53 SMM | STAT3 SMM
C[C@@H]1CN([C@@H](C)CO)C(=O)c2cc(NC(=O)Nc3ccc(C(F)(F)F)cc3)ccc2O[C@@H](C)CCCCO[C@H]1CN(C)Cc1ccc(C(F)(F)F)cc1 | i | + | / | i | i
O=c1ccc2cc3ccoc3cc2o1 | i | i | 23.9 | i | i
C[C@@H]1CCCCO[C@H](CN(C)C(=O)CCC(F)(F)F)[C@@H](C)CN([C@@H](C)CO)C(=O)c2cc(NS(C)(=O)=O)ccc2O1 | i | i | -1.9 | i | i
O=C(O)CCC(=O)Nc1ccc(Br)c2cccnc12 | + | i | 2.8 | i | i
C[C@@H]1O[C@@H](O[C@H]2[C@H](O)[C@@H](O[C@@H]3O[C@H](CO)[C@@H](O)[C@H](O)[C@H]3O)[C@H](O[C@H]3CC[C@@]4(C)C(=CC[C@@H]5C4CC[C@@]4(C)C5C[C@@H]5O[C@]6(CC[C@@](C)(CO)O6)[C@@H](C)[C@@H]54)C3)O[C@@H]2CO)[C@H](O)[C@H](O)[C@H]1O (some centres not stated) | i | i | -4.2 | i | i
CCC(=O)Nc1cccc(NC(=O)COc2ccc3ccccc3c2)c1 | / | / | 93.9* | / | /
COc1ccc2oc(-c3cccc(NC(=O)COc4ccc(Cl)cc4)c3)nc2c1 | / | / | 91.3* | / | /
Cc1ccc(C(=O)NC(=O)CSc2nnnn2-c2ccccc2)cc1 | / | / | 4.7 | / | /
Cc1cccc(-c2nc3cc(NC(=O)COc4ccccc4)ccc3o2)c1 | / | / | 32.6 | / | /
O=C(CSc1nc2ccccc2o1)Nc1ccc(N2CCOCC2)c(Cl)c1 | / | / | 96.1* | / | /
C[C@H]1CCCCO[C@@H](CN(C)Cc2ccncc2)[C@@H](C)CN([C@@H](C)CO)C(=O)c2cc(NC(=O)Nc3ccc(C(F)(F)F)cc3)ccc2O1 | / | / | -39.0 | / | /
COc1ccc(-c2nc(Nc3nc(C)cc(C)n3)n[nH]2)cc1OC | i | i | 85.1* | i | i
Fc1cccc(Cl)c1CN1CCN(CCCNc2ncnc3scc(-c4ccccc4)c23)CC1 | / | / | -11.3 | / | /
Cc1cc(C)nc(Nc2n[nH]c(-c3cccnc3)n2)n1 | / | / | 73.7* | / | /
COc1c(O)ccc(C(c2cn(C)c3ccccc23)c2cn(C)c3ccccc23)c1[N+](=O)[O-] | / | / | -19.9 | / | /
C[C@@H]1CCCCO[C@H](CN(C)C(=O)Nc2cccc3ccccc23)[C@@H](C)CN([C@@H](C)CO)C(=O)c2cc(NC(=O)c3ccncc3)ccc2O1 | + | + | -19.9 | i | i
COc1ccc2c(c1)C(O)(CC(=O)c1ccc3ccccc3c1)C(=O)N2 (configuration not stated) | / | / | 5.0 | / | /
O=C(COc1ccc2ccccc2c1Br)NCc1ccccn1 | / | / | 96.1* | / | /
COC(=O)c1cccc2nc3c(C(C)O)cccc3nc12 (configuration not stated) | + | i | 18.0 | i | i
C=CCN1Cc2ccccc2[C@@H]2OC(c3ccc(OCCCO)cc3)=N[C@]2(CCC(=O)OC(C)(C)C)C1=O | i | + | / | i | i
COc1ccc(NC(=O)NCc2ccccn2)cc1OC | / | / | -4.3 | / | /
O=C(O)CCC(=O)Nc1ccc(Br)c(Cl)c1 | i | i | -11.3 | i | i
CC1OC(OC2C(CO)OC(OC(=O)[C@]34CCC(C)(C)CC3C3=CCC5[C@@]6(C)CC[C@H](OC7OC(C)C(OC8OCC(O)(COC9OCC(O)C(OC%10OCC(OC%11OCC(O)(CO)C%11O)C(O)C%10O)C9O)C8O)C(O)C7O)C(C)(C)C6CC[C@@]5(C)[C@]3(C)CC4)C(O)C2O)C(O)C(O)C1O (some centres not stated) | + | + | -16.4 | i | i
CC(=O)c1cccc(NC(=O)CNS(=O)(=O)c2ccc(Br)cc2)c1 | / | / | 18.8 | / | /
CC(=O)Nc1ccc(C(=O)CSc2nc(-c3ccccc3)cs2)cc1 | / | / | 87.6* | / | /
SMILES | Myc binder | NFkB binder | p53 PUMA act | mut p53 SMM | STAT3 SMM
Cc1nnc(SCC(=O)Nc2cc(Cl)ccc2Cl)s1 | / | / | 6.4 | / | /
Cc1ccc2nc(-c3cccnc3)cc(C(=O)NCc3cnn(C)c3)c2c1 | / | / | 6.1 | / | /
Cc1c(NC(=O)COc2ccc(C(C)(C)C)cc2)cccc1C(=O)O | / | / | 24.5 | / | /
Cc1cccc(C)c1Nc1c(CN2C(=O)c3ccccc3C2=O)nc2ccc(Br)cn12 | / | / | 8.8 | / | /
CCn1c(SCC(=O)Nc2cccc(F)c2)nnc1-c1ccc(C)cc1 | / | / | -9.5 | / | /
COC(=O)c1cc(OC)c(OC)cc1NC(=O)CSc1nc2ccccc2o1 | / | / | 104.7* | / | /
CN(C)c1nc(N)nc(CSc2ncc(Cl)cc2Cl)n1 | / | / | 62.2* | / | /
COc1cccc2cc(C(=O)C3C(=O)C(=O)N(c4nc(C)c(C)s4)C3c3ccco3)oc12 (configuration not stated) | + | i | 1.6 | i | i
Cc1ccccc1NC(=O)CSc1nc(N)c(C#N)cc1C#N | i | i | 26.8 | i | i
CC1=CCC(C(=O)O)C(C(=O)Nc2ccccc2NC(=O)c2ccc(C(F)(F)F)cc2)C1 (configuration not stated) | / | / | 107.7* | / | /
Cc1ccc(NC(=O)COc2ccc(Cl)cc2)c([N+](=O)[O-])c1 | / | / | 95.1* | / | /
Cc1ccc2oc(-c3cccc(NC(=O)COc4ccc(Br)cc4)c3C)nc2c1 | / | / | 43.8 | / | /
Cc1cc(C)c(S(=O)(=O)N(C)CC(=O)Nc2cccc(C)c2C)c(C)c1 | / | / | -4.5 | / | /
COc1ccc(OCC(=O)Nc2cccc(-c3cnc4ccccc4n3)c2)cc1 | / | / | 91.6* | / | /
Cc1ccnc(NC(c2cccc(F)c2)c2ccc3ccc(C)nc3c2O)c1 (configuration not stated) | / | / | -32.3 | / | /
Cc1ccc2c(CC(=O)NCc3ccco3)coc2c1C | i | i | -24.2 | i | i
O=C(CSc1nnc(-c2ccc(Cl)cc2)o1)N1c2ccccc2Sc2ccccc21 | / | / | 2.0 | / | /
